Several values for one entry are separate records, joined by “and”; a condition that tells them apart may be missing. Equal values may be shown once. Hit rate of the full screen: of about 5,500 compounds, about 2,000 (36%) were called active. About 18% were inconclusive and are not listed. No stated cut-off is given here; in the data, active means normalized growth mostly below about 0.91 (no sharp cut-off); inconclusive means no clear call, values can overlap the other calls; inactive means mostly above about 0.92. Some of the results follow.
Test: chemical genetic growth profiling, strain panel (AID 1159580);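 further: tested at 20 µM; growth read once vehicle control cultures reached saturation at 30 °C; 1 = growth at the plate median or of vehicle wells; lower values mean less growth of the strain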
Conditions: growth OD

Measured: normalized growth

Nc1nc(N)c2nc(-c3ccccc3)c(N)nc2n1
inactive: S. cerevisiae deletion strains, locus YJR075W, strain HOC1, active compounds read low 1.01 | S. cerevisiae deletion strains, locus YKL009W, strain mrt4, active compounds read low 1.02 | S. cerevisiae deletion strains, locus YKL068W, active compounds read low 1 | S. cerevisiae deletion strains, locus YKL085W, strain MDH1 (second series), active compounds read low 1.01 | S. cerevisiae deletion strains, locus YKL085W, strain MDH1, active compounds read low 1.01 | S. cerevisiae deletion strains, locus YKL160W, strain elf1, active compounds read low 1 | S. cerevisiae deletion strains, locus YKL190W, strain CNB1, active compounds read low 1 | S. cerevisiae deletion strains, locus YKR001C, strain vps1, active compounds read low 1.02 | S. cerevisiae deletion strains, locus YKR026C, strain gcn3, active compounds read low 1.01 | S. cerevisiae deletion strains, locus YKR091W, strain srl3, active compounds read low 0.998 | S. cerevisiae deletion strains, locus YLL001W, strain dnm1, active compounds read low 1 | S. cerevisiae deletion strains, locus YLL026W, active compounds read low 0.999 | S. cerevisiae deletion strains, locus YLL041C, strain sdh2, active compounds read low 0.999 | S. cerevisiae deletion strains, locus YLR027C, strain aat2, active compounds read low 1.01 | S. cerevisiae deletion strains, locus YLR039C, strain RIC1, active compounds read low 1.04 | S. cerevisiae deletion strains, locus YLR058C, strain SHM2, active compounds read low 1 | S. cerevisiae deletion strains, locus YLR102C, strain apc9, active compounds read low 1.01 | S. cerevisiae deletion strains, locus YLR113W, strain HOG1, active compounds read low 1 | S. cerevisiae deletion strains, locus YLR221C, strain rsa3, active compounds read low 0.975 | S. cerevisiae deletion strains, locus YLR258W, strain gsy2, active compounds read low 0.999 | S. cerevisiae deletion strains, locus YLR262C, strain YPT6 (second series), active compounds read low 1.02 | S. cerevisiae deletion strains, locus YLR262C, strain YPT6, active compounds read low 1 | S. cerevisiae deletion strains, locus YLR268W, strain sec22, active compounds read low 1.05 | S. cerevisiae deletion strains, locus YLR320W, strain mms22, active compounds read low 0.99 | S. cerevisiae deletion strains, locus YLR330W, strain CHS5, active compounds read low 1.01 | S. cerevisiae deletion strains, locus YLR342W, strain FKS1 (second series), active compounds read low 1.02 | S. cerevisiae deletion strains, locus YLR342W, strain FKS1, active compounds read low 0.996 | S. cerevisiae deletion strains, locus YLR357W, strain rsc2, active compounds read low 1.01 | S. cerevisiae deletion strains, locus YLR370C, strain arc18, active compounds read low 0.995 | S. cerevisiae deletion strains, locus YLR371W, strain rom2, active compounds read low 1.01 | S. cerevisiae deletion strains, locus YLR384C, strain iki3, active compounds read low 1.01 | S. cerevisiae deletion strains, locus YLR418C, strain cdc73, active compounds read low 0.972 | S. cerevisiae deletion strains, locus YML016C, strain PPZ1, active compounds read low 0.999 | S. cerevisiae deletion strains, locus YML032C, strain rad52, active compounds read low 1.02 | S. cerevisiae deletion strains, locus YML120C, strain ndi1, active compounds read low 1.02 | S. cerevisiae deletion strains, locus YML124C, strain tub3, active compounds read low 1.01 | S. cerevisiae deletion strains, locus YMR058W, strain fet3, active compounds read low 1.01 | S. cerevisiae deletion strains, locus YMR078C, strain ctf18, active compounds read low 1 | S. cerevisiae deletion strains, locus YMR125W, strain sto1, active compounds read low 1 | S. cerevisiae deletion strains, locus YMR129W, active compounds read low 0.998 | S. cerevisiae deletion strains, locus YMR205C, strain PFK2, active compounds read low 1.01 | S. cerevisiae deletion strains, locus YMR223W, strain ubp8, active compounds read low 0.994 | S. cerevisiae deletion strains, locus YMR231W, strain pep5, active compounds read low 0.997 | S. cerevisiae deletion strains, locus YMR263W, strain SAP30, active compounds read low 1 and 0.995 | S. cerevisiae deletion strains, locus YMR307W, strain GAS1, active compounds read low 1.04 and 1.01 | S. cerevisiae deletion strains, locus YNL067W, strain RPL9B, active compounds read low 0.995 | S. cerevisiae deletion strains, locus YNL071W, strain lat1, active compounds read low 0.996 | S. cerevisiae deletion strains, locus YNL153C, strain GIM3, active compounds read low 1 | S. cerevisiae deletion strains, locus YNL175C, strain NOP13, active compounds read low 0.987 | S. cerevisiae deletion strains, locus YNL183C, strain NPR1, active compounds read low 0.933 | S. cerevisiae deletion strains, locus YNL197C, strain WHI3, active compounds read low 0.967 | S. cerevisiae deletion strains, locus YNL209W, strain ssb2, active compounds read low 1 | S. cerevisiae deletion strains, locus YNL224C, strain SQS1, active compounds read low 0.995 | S. cerevisiae deletion strains, locus YNL233W, strain BNI4, active compounds read low 1 | S. cerevisiae deletion strains, locus YNL248C, strain rpa49, active compounds read low 0.969 | S. cerevisiae deletion strains, locus YNL250W, strain rad50, active compounds read low 1 | S. cerevisiae deletion strains, locus YNL271C, strain bni1, active compounds read low 1.01 | S. cerevisiae deletion strains, locus YNL298W, strain CLA4, active compounds read low 1.03 | S. cerevisiae deletion strains, locus YNL307C, strain MCK1, active compounds read low 1.01 | S. cerevisiae deletion strains, locus YNL322C, strain KRE1 (second series), active compounds read low 1.01 | S. cerevisiae deletion strains, locus YNL322C, strain KRE1, active compounds read low 1 | S. cerevisiae deletion strains, locus YNR049C, strain mso1, active compounds read low 0.993 | S. cerevisiae deletion strains, locus YNR052C, strain pop2, active compounds read low 1.01 | S. cerevisiae deletion strains, locus YOL006C, strain TOP1, active compounds read low 1.02 | S. cerevisiae deletion strains, locus YOL012C, strain htz1 0.947 | S. cerevisiae deletion strains, locus YOL147C, strain pex11, active compounds read low 1.01 | S. cerevisiae deletion strains, locus YOR001W, strain rrp6, active compounds read low 1.01 | S. cerevisiae deletion strains, locus YOR061W, strain CKA2, active compounds read low 0.999 | S. cerevisiae deletion strains, locus YOR069W, strain VPS5, active compounds read low 1 | S. cerevisiae deletion strains, locus YOR070C, strain gyp1, active compounds read low 0.991 | S. cerevisiae deletion strains, locus YOR080W, strain dia2, active compounds read low 1.01 | S. cerevisiae deletion strains, locus YOR083W, strain WHI5 (second series), active compounds read low 0.969 | S. cerevisiae deletion strains, locus YOR083W, strain WHI5, active compounds read low 0.989 | S. cerevisiae deletion strains, locus YOR106W, strain vam3, active compounds read low 1.02 | S. cerevisiae deletion strains, locus YOR136W, strain idh2, active compounds read low 0.993 | S. cerevisiae deletion strains, locus YOR144C, strain elg1, active compounds read low 1.01 | S. cerevisiae deletion strains, locus YOR184W, strain ser1, active compounds read low 0.98 | S. cerevisiae deletion strains, locus YOR231W, strain MKK1, active compounds read low 1.01 | S. cerevisiae deletion strains, locus YOR265W, strain rbl2, active compounds read low 0.996 | S. cerevisiae deletion strains, locus YOR270C, strain vph1, active compounds read low 1.01 | S. cerevisiae deletion strains, locus YOR290C, strain snf2, active compounds read low 0.991 | S. cerevisiae deletion strains, locus YOR316C, strain cot1, active compounds read low 1.01 | S. cerevisiae deletion strains, locus YPL051W, strain arl3, active compounds read low 0.993 | S. cerevisiae deletion strains, locus YPL055C, strain LGE1, active compounds read low 1.02 | S. cerevisiae deletion strains, locus YPL078C, strain atp4, active compounds read low 1.01 | S. cerevisiae deletion strains, locus YPL106C, strain sse1, active compounds read low 0.995 | S. cerevisiae deletion strains, locus YPL240C, strain hsp82, active compounds read low 1 | S. cerevisiae deletion strains, locus YPL241C, strain CIN2, active compounds read low 1 and 0.998 | S. cerevisiae deletion strains, locus YPL256C, strain CLN2, active compounds read low 0.99 | S. cerevisiae deletion strains, locus YPR119W, strain clb2, active compounds read low 1 | S. cerevisiae deletion strains, locus YPR141C, strain kar3, active compounds read low 1.01 | S. cerevisiae deletion strains, locus YPR163C, strain tif3, active compounds read low 1.02 | S. cerevisiae deletion strains, locus YPR167C, strain met16, active compounds read low 1.01 | S. cerevisiae deletion strains, strain wtn01, active compounds read low 1.01 | S. cerevisiae strains, strain wild type, active compounds read low 0.997
